# Screening data (PubChem)
# A selection: hits, their analogues and other compounds. The true share with any hit is near 3.1%.
# HIF activator: HIF pathway transcriptional activation; AID 1910; activation, % at 7.5 µM (by protocol); U2OS HRE-luciferase reporter, luminescence; normalized: DMSO 0%, desferrioxamine 100%; actives 0.32% (n = 300,000);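 active = mean activation of at least 10% of the iron chelator positive control signal, with at least half of replicates also reaching 10%; inconclusive = mean and replicate majority disagree about reaching 10%; inactive = mean and most replicates under 10%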
# HSP90 inh: blocks HSP90-mediated luciferase refolding in reticulocyte lysate | Rabbit reticulocyte lysate, luciferase refolding luminescence, 3 h | inhibition, % at 5.6 µM | actives 0.91% (n = 290,000) | AID 1789;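 active = inhibition above the screen-wide mean plus 3 SD, computed separately per campaign, cut at about 16% in these data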;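 note: 0% = DMSO wells and 100% = 60 µM geldanamycin wells; inhibitors lower the luminescence because luciferase stays unfolded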
# HSF-1 act: increases HSF-1 driven luciferase reporter signal | NIH3T3-HGL HSF-1 luciferase reporter, MG132, 8 h; 100% = twice DMSO control signal | activation, % at 9 µM | actives 1.7% (n = 300,000) | AID 504408;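 active = mean replicate activation of at least 50% with a set share of replicates each reaching 50%; inconclusive = only one of those two conditions met; inactive = mean below 50% and too few replicates reaching it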;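 note: 0% = median of the neutral control wells and 100% = twice that signal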
# ARNT TACC3 PPI: disruptors of human ARNT/TACC3 interaction; AlphaScreen His-ARNT PAS-B/GST-TACC3 binding, luminescence; TACC3 fragment carries E629A point mutation; actives 0.66% (n = 390,000); inhibition, % at 9.99 µM; Q9Y6A5;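 active = mean inhibition of replicates at least 50% and at least half of replicates each reaching 50%; inconclusive = half or more replicates reach 50% but mean below 50%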;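 note: 0% = complete ARNT plus TACC3 wells and 100% = ARNT alone without TACC3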
# HSF1 inh: HSF1 inhibition; NIH3T3-HGL HSE-luciferase, MG132-induced, luminescence 8 h; hits give low values; activity change, negative = inhibition, % at 7.5 µM (by protocol); actives 0.77% (n = 300,000); AID 2098;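 active = more than half of replicate wells show activity change below -50%, luminescence cut by over half; inconclusive = some wells, but at most half, below -50%; inactive = no replicate well below -50%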;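 note: luciferase reports HSF-1 transcriptional activity via heat shock element; 0% = median of DMSO wells and -100% = zero luminescence signal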
# Starred values were filed as active, the others as inactive; ? = inconclusive; / = no result given.
SMILES,HIF activator,HSP90 inh,HSF-1 act,ARNT TACC3 PPI,HSF1 inh
CCOC(=O)N=Nc1c(O)n(CC(=O)OC)c2ccccc12,0,3,-48,-4,-33
O=C(C[C@H]1CC[C@@H]2[C@H](COC[C@@H](O)CN2C(=O)Nc2ccc(Cl)c(Cl)c2)O1)NCc1ccncc1,/,/,/,9,/
O=C(Nc1cccc(F)c1)N1C[C@@H]2[C@H](c3ccccc31)[C@H](CO)N2C(=O)C1CCOCC1,/,/,/,-12,/
Oc1ccc(Cl)cc1/C=C/c1ccc2cccc(O)c2n1,2,0,58*,/,29
Clc1ccc(OCc2nc(-c3ccccn3)no2)c(Br)c1,-1,7,42,-9,18
COc1cccc(N2CCN(C(=S)Nc3cc(C)cc(C)c3)CC2)c1,1,3,-64,-8,-52*
CO[C@H]1CN(C)C(=O)c2cc(NC(=O)Nc3c(C)noc3C)ccc2OC[C@H](C)N(C)C[C@@H]1C,/,/,/,1,/
Cc1cc(C)c(OCCCCn2cnc3ccccc3c2=O)c(C)c1,1,1,56*,-6,23
CCOC(=O)c1ccc(N/C=C2/CCCC(C)C2=O)cc1 (configuration not stated),3,12,5,1,12
O=C(O)Cc1coc2cc3c(cc12)CCC3,0,5,-5,-6,-7
O=C(C[C@@H]1C=C[C@@H](NC(=O)c2ccccc2)[C@@H](CO)O1)NCc1ccncn1,/,/,/,5,/
C[C@H](CO)N1C[C@H](C)[C@@H](CN(C)Cc2ccncc2)Oc2ccc(NC(=O)c3ccncc3)cc2CC1=O,/,/,/,-4,/
O=C(NC1CCCC1)[C@H]1[C@H](CO)[C@H]2Cn3c(ccc(-c4ccncc4)c3=O)[C@H]2N1CCc1ccccc1,/,/,/,1,/
CC(CSc1nc2ccccc2s1)Cn1c(N2CCCC2)nc2c1c(=O)[nH]c(=O)n2C (configuration not stated),0,0,56*,5,22
COc1ccccc1C(=O)NC(=S)Nc1ccccc1N1CCCC1,1,1,-63,-5,-58*
CO[C@@H]1CN(C)C(=O)c2ccc(NC(=O)c3cc(C)on3)cc2OC[C@H](C)N(C(C)=O)C[C@@H]1C,/,/,/,-5,/
C[C@H](CO)N1C[C@H](C)[C@@H](CN(C)C(=O)CN(C)C)Oc2cc(-c3cccnc3)ccc2S1(=O)=O,/,/,/,7,/
CC1CCN(C(=O)NC(=O)c2ccc(Cl)cc2)CC1,0,6,7,-2,1
C[C@@H]1CN([C@@H](C)CO)C(=O)c2cc(NC(=O)Nc3ccccc3)ccc2O[C@H]1CN(C)C(=O)Nc1ccccc1,/,/,/,5,/
CCOc1ccc(NC(=O)CC2C(=O)Nc3ccccc3N2C(=O)c2ccccc2)cc1 (configuration not stated),26*,2,9,33,-1
CN(CC(=O)Nc1cccc(F)c1)CC(=O)Nc1cccc(S(=O)(=O)N2CCCCCC2)c1,0,2,38,0,15
Cc1cccc2c1-c1sc(C(=O)Nc3ccccc3N3CCN(C)CC3)cc1CO2,0,-3,11,45*,9
COc1cc(NC(=S)N2CCCC2)cc(OC)c1,/,17*,/,-17,/
C[C@@H]1CCCCO[C@@H](CN(C)C(=O)CCC(F)(F)F)[C@@H](C)CN([C@@H](C)CO)C(=O)c2cc(NS(C)(=O)=O)ccc2O1,/,/,/,-9,/
CC(=O)Nc1ccc2nc(C3CC3)n(Cc3ccc(Cl)cc3)c(=O)c2c1,5,1,?,-6,54
SMILES,HIF activator,HSP90 inh,HSF-1 act,ARNT TACC3 PPI,HSF1 inh
Cc1cccc(C(C)C)c1NC(=O)c1ccc(COc2ccc3c(C)cc(=O)oc3c2)cc1,0,-3,66*,-3,17
CO[C@@H]1CN(C)C(=O)c2cc(NC(=O)c3ccccc3)ccc2OC[C@H](C)N(C(=O)C2CC2)C[C@H]1C,/,/,/,0,/
Cc1ccccc1S(=O)(=O)NCC[C@H]1CC[C@H](NC(=O)C2CC2)[C@@H](CO)O1,/,/,/,-3,/
O=C(Nc1ccc(Cl)cc1)N1C[C@@H]2[C@H](c3ccccc31)[C@H](CO)N2CC1CCCCC1,/,/,/,2,/
Cc1ncc(CO)c(/C=N/NC(=O)c2cc3c(s2)CCCC3)c1O,22*,-4,-8,62*,-9
COC(=O)c1ccc([C@@H]2C=C(C(=O)N3CCN(Cc4ccc5c(c4)OCO5)CC3)O[C@H](OCc3ccc(CO)cc3)C2)cc1,/,/,/,9,/
C[C@@H]1CN([C@@H](C)CO)C(=O)c2cc(NC(=O)CCC(F)(F)F)ccc2O[C@@H](C)CCCCO[C@@H]1CN(C)CC1CCCCC1,/,/,/,-10,/
O=S(=O)(c1ccc2c(c1)C(=NO)c1cc(S(=O)(=O)N3CCCCC3)ccc1-2)N1CCCCC1,-6,1,-94,4,-94*
O=C(NC1CCCC1)[C@@H]1[C@@H](CO)[C@@H]2Cn3c(ccc(-c4ccccc4)c3=O)[C@H]1N2CCc1ccccc1,/,/,/,12,/
CC(=O)N(C)C[C@@H]1Oc2ncc(C3=CCCC3)cc2C(=O)N([C@@H](C)CO)C[C@@H]1C,/,/,/,0,/
C[C@H](CO)N1C[C@H](C)[C@@H](CN(C)Cc2ccccc2)Oc2ccc(NS(C)(=O)=O)cc2CC1=O,/,/,/,1,/
C/C(=N\n1nnnc1Nc1ccccc1)c1ccc(N)cc1,4,2,117*,/,72
Cc1ccc2c(Cl)c(C(=O)NCCc3ccccc3)sc2c1,-37,-4,77*,2,41
N#Cc1cc([N+](=O)[O-])c(-n2nnc3ccccc32)c([N+](=O)[O-])c1,1,0,-24,2,-12
Cc1cccc(N=c2oc3cc(O)ccc3cc2C(N)=O)c1,5,-3,58*,5,23
Cc1ccc(S(=O)(=O)N2C[C@H](O)COC[C@H]3O[C@@H](CC(=O)N[C@H]4CCN(Cc5ccccc5)C4)CC[C@@H]32)cc1,/,/,/,13,/
Cn1cc(CC(=O)N2CCN(c3ccc(Cl)cc3)CC2)c2ccccc21,42*,-1,28,0,5
O=C(CSc1nnc(-c2cnccn2)n1Cc1ccco1)Nc1ccc(Br)cc1,0,-3,55*,-5,31
COc1cc(Br)cc(/C=C/c2ccc3cccc(O)c3n2)c1O,-8,1,85*,/,63
COc1ccc(CN(C)C[C@H]2Oc3ccc(NC(=O)NC(C)C)cc3CC(=O)N([C@H](C)CO)C[C@H]2C)cc1,/,/,/,4,/
CNC(=O)c1nnsc1S(=O)(=O)c1ccc(Cl)cc1,-1,2,158*,-4,102
Fc1ccc(-c2nnc3ccc(N4CCc5ccccc5C4)nn23)cc1,0,2,80*,1,64
CCOC(=O)c1ccc(NC(=O)Cn2ncc(Cl)c(Cl)c2=O)cc1,-1,3,-94,/,-94*
CCc1[nH]nc2c1C1(CCN(C(=O)OCc3ccccc3)CC1)C(C#N)=C(N)O2,0,-2,55*,1,7
Cc1ccc(C(=O)Nc2ncc(Cc3ccc(F)cc3)s2)o1,1,4,68*,-5,29
COc1ccccc1Oc1ccc2c(c1)C(=O)N(c1ccc(Br)c3cccnc13)C2=O,0,-1,-81,-2,-75*
